# From PubChem BioAssay (NCI)
# About 79,000 compounds went through this panel and 15% of them were active in at least one assay; those are over-represented in the sample as a whole. Values without a mark were called inactive. The source made the active and inactive calls. No stated cut-off is given here; in the data, active means growth inhibition above about 70%; inactive means the rest.
# Tests used:
# [1] = NCI Yeast Anticancer Drug Screen. Data for the rad52 strain (AID 147);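 further: 0% = growth of vehicle-treated control cultures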; settings: S. cerevisiae rad52 mutant growth inhibition, hits give high values
# Summary of the method: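 Read-out: growth inhibition versus vehicle-treated controls. Cells were a DNA repair-deficient yeast strain treated with compounds.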
# [2] = NCI Yeast Anticancer Drug Screen. Data for the wt1 strain (AID 149);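 further: 0% = growth of vehicle-treated wt1 cultures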; settings: S. cerevisiae wt1 strain (SPY 50644) growth inhibition, hits give high values
# Summary of the method: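 Each compound is tested on wt1 yeast and the loss of growth versus vehicle gives the inhibition value.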
# [3] = NCI Yeast Anticancer Drug Screen. Data for the rad50EPP+ strain (AID 151);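 further: 0% = growth of vehicle-treated control cultures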; settings: S. cerevisiae rad50 mutant strain, hits give high values
# Summary of the method: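 Growth inhibition read against vehicle controls in rad50EPP+ yeast, a strain altered in DNA damage repair, after compound exposure.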
# [4] = NCI Yeast Anticancer Drug Screen. Data for the mgt1 strain (AID 153); settings: S. cerevisiae mgt1 mutant growth inhibition, hits give high values
# Summary of the method: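 mgt1 yeast grown with test compound; read-out is growth inhibition versus vehicle-treated cultures.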
# [5] = NCI Yeast Anticancer Drug Screen. Data for the rad50 strain (AID 155);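 further: 0% = growth of vehicle-only cultures of the same strain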; settings: S. cerevisiae rad50 strain growth inhibition, hits give high values
# Summary of the method: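 Vehicle-treated cultures provide the reference for the growth inhibition reported for compound-exposed, repair-deficient yeast.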
# [6] = NCI Yeast Anticancer Drug Screen. Data for the mec2-1 strain (AID 157); settings: S. cerevisiae mec2-1 strain, hits give high values
# Summary of the method: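 Yeast mec2-1 mutant treated with compound. Readout: growth inhibition vs vehicle controls.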
# [7] = NCI Yeast Anticancer Drug Screen. Data for the rad14 strain (AID 159);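 further: 0% = growth of vehicle-treated control cultures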; settings: S. cerevisiae rad14 strain growth inhibition, hits give high values
# Summary of the method: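 Inhibition of growth is reported for a repair-deficient yeast mutant following compound treatment, calculated relative to cultures that received vehicle.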
# [8] = NCI Yeast Anticancer Drug Screen. Data for the sgs1 mgt1 strain (AID 161);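 further: 0% = growth of cultures given vehicle only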; settings: S. cerevisiae sgs1 mgt1 strain, hits give high values
# Summary of the method: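 Read-out: growth inhibition vs vehicle controls. Cells: mutant yeast strain deficient in DNA damage repair.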
# [9] = NCI Yeast Anticancer Drug Screen. Data for the CLN2oe strain (AID 163);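 further: 0% = growth of vehicle-only control cultures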; settings: S. cerevisiae CLN2oe strain, hits give high values
# Summary of the method: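 Read-out: yeast growth inhibition, expressed relative to vehicle-only controls. The strain bears an engineered cell-cycle alteration.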
# [10] = NCI Yeast Anticancer Drug Screen. Data for the cln2 rad14 strain (AID 165);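 further: 0% = growth equal to vehicle treated cultures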; settings: S. cerevisiae cln2 rad14 strain, hits give high values
# Summary of the method: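 cln2 rad14 yeast strain; compound exposure; growth inhibition read vs vehicle controls.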
# [11] = NCI Yeast Anticancer Drug Screen. Data for the bub3 strain (AID 167); settings: S. cerevisiae bub3 mutant strain, hits give high values
# Summary of the method: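 Mutant yeast screening strain plus compound; vehicle-treated cultures serve as the 0% inhibition reference.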
# [12] = NCI Yeast Anticancer Drug Screen. Data for the wt2 strain (AID 169); settings: S. cerevisiae wt2 strain growth inhibition, hits give high values
# Summary of the method: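 Read-out: growth inhibition versus vehicle-treated control cultures after compound exposure of the yeast strain.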
# [13] = NCI Yeast Anticancer Drug Screen. Data for the mlh1 strain (AID 171);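 further: 0% = growth of vehicle-treated control cultures of the same strain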; settings: S. cerevisiae mlh1 strain growth inhibition, hits give high values
# Summary of the method: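 Read-out: growth inhibition versus vehicle controls. Strain: engineered yeast with a defined DNA repair or cell cycle defect, compound-treated.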
# [14] = NCI Yeast Anticancer Drug Screen. Data for the mlh1 rad18 strain (AID 175); settings: S. cerevisiae mlh1 rad18 strain growth inhibition, hits give high values
# Summary of the method: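 Yeast w/ defined DNA-repair lesions; compound exposure; growth vs vehicle controls → % inhibition.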
# [15] = NCI Yeast Anticancer Drug Screen. Data for the rad18 strain (AID 177); settings: S. cerevisiae rad18 mutant growth inhibition, hits give high values
# Summary of the method: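 Readout: growth inhibition vs vehicle controls. Cells: genetically altered yeast strain, DNA repair defect.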
# [16] = at 5.0 µM (retest, dose inferred, filed as 0.5)
# [17] = at 50.0 µM (retest, dose inferred, filed as 5.0)
structure (smiles),measurement,setting,value
CC(C)(C)c1ccc2c(c1)C(=O)c1ccccc1C2=O,growth inhibition,[1]; at 1.2 µM,-9%
same,growth inhibition,[1]; at 3.7 µM,-13%
same,growth inhibition,[1]; at 11.0 µM,-15%
same,growth inhibition,[1]; at 33.0 µM,-6%
same,growth inhibition,[1]; at 100.0 µM,4%
same,growth inhibition,[2]; at 1.2 µM,0%
same,growth inhibition,[2]; at 3.7 µM,12%
same,growth inhibition,[2]; at 11.0 µM,14%
same,growth inhibition,[2]; at 33.0 µM,12%
same,growth inhibition,[2]; at 100.0 µM,15%
same,growth inhibition,[3]; at 1.2 µM,-9%
same,growth inhibition,[3]; at 3.7 µM,-1%
same,growth inhibition,[3]; at 11.0 µM,18%
same,growth inhibition,[3]; at 33.0 µM,27%
same,growth inhibition,[3]; at 100.0 µM,28%
same,growth inhibition,[4]; at 1.2 µM,-3%
same,growth inhibition,[4]; at 3.7 µM,-9%
same,growth inhibition,[4]; at 11.0 µM,-7%
same,growth inhibition,[4]; at 33.0 µM,-7%
same,growth inhibition,[4]; at 100.0 µM,-4%
same,growth inhibition,[5]; at 1.2 µM,-17%
same,growth inhibition,[5]; at 3.7 µM,-18%
same,growth inhibition,[5]; [16],14%
same,growth inhibition,[5]; at 11.0 µM,-19%
same,growth inhibition,[5]; at 33.0 µM,8%
same,growth inhibition,[5]; [17],5%
same,growth inhibition,[5]; at 50.0 µM,-2.85%
same,growth inhibition,[5]; at 100.0 µM,6%
same,growth inhibition,[6]; at 1.2 µM,-6%
same,growth inhibition,[6]; at 3.7 µM,-6%
same,growth inhibition,[6]; [16],8%
same,growth inhibition,[6]; at 11.0 µM,-6%
same,growth inhibition,[6]; at 33.0 µM,-9%
same,growth inhibition,[6]; [17],8%
same,growth inhibition,[6]; at 50.0 µM,-17.9%
same,growth inhibition,[6]; at 100.0 µM,-5%
same,growth inhibition,[7]; at 1.2 µM,1%
same,growth inhibition,[7]; at 3.7 µM,-13%
same,growth inhibition,[7]; at 11.0 µM,-6%
same,growth inhibition,[7]; at 33.0 µM,2%
same,growth inhibition,[7]; at 100.0 µM,13%
same,growth inhibition,[8]; [16],9%
same,growth inhibition,[8]; [17],20%
same,growth inhibition,[8]; at 50.0 µM,0.45%
same,growth inhibition,[9]; at 1.2 µM,-11%
same,growth inhibition,[9]; at 3.7 µM,-12%
same,growth inhibition,[9]; at 11.0 µM,-14%
same,growth inhibition,[9]; at 33.0 µM,-13%
same,growth inhibition,[9]; at 100.0 µM,-12%
same,growth inhibition,[10]; [16],-7%
same,growth inhibition,[10]; [17],0%
same,growth inhibition,[10]; at 50.0 µM,-6.45%
same,growth inhibition,[11]; at 1.2 µM,4%
same,growth inhibition,[11]; at 3.7 µM,24%
same,growth inhibition,[11]; [16],25%
same,growth inhibition,[11]; at 11.0 µM,65%
same,growth inhibition,[11]; at 33.0 µM,78% (active)
same,growth inhibition,[11]; [17],85% (active)
same,growth inhibition,[11]; at 50.0 µM,89% (active)
same,growth inhibition,[11]; at 100.0 µM,91% (active)
same,growth inhibition,[12]; at 1.2 µM,1%
same,growth inhibition,[12]; at 3.7 µM,6%
same,growth inhibition,[12]; at 11.0 µM,10%
same,growth inhibition,[12]; at 33.0 µM,10%
same,growth inhibition,[12]; at 100.0 µM,25%
same,growth inhibition,[13]; at 1.2 µM,-15%
same,growth inhibition,[13]; at 3.7 µM,-10%
same,growth inhibition,[13]; at 11.0 µM,-10%
same,growth inhibition,[13]; at 33.0 µM,-10%
same,growth inhibition,[13]; at 100.0 µM,12%
same,growth inhibition,[14]; [16],5%
same,growth inhibition,[14]; [17],26%
same,growth inhibition,[14]; at 50.0 µM,-4.9%
same,growth inhibition,[15]; at 1.2 µM,-11%
same,growth inhibition,[15]; at 3.7 µM,-9%
same,growth inhibition,[15]; at 11.0 µM,-6%
same,growth inhibition,[15]; at 33.0 µM,-6%
same,growth inhibition,[15]; at 100.0 µM,-14%
Nc1ccc2cc(Br)ccc2c1Br,growth inhibition,[1]; at 1.2 µM,-6%
same,growth inhibition,[1]; at 3.7 µM,1%
same,growth inhibition,[1]; at 11.0 µM,1%
same,growth inhibition,[1]; at 33.0 µM,3%
same,growth inhibition,[1]; at 100.0 µM,52%
same,growth inhibition,[2]; at 1.2 µM,-2%
same,growth inhibition,[2]; at 3.7 µM,-3%
same,growth inhibition,[2]; at 11.0 µM,-3%
same,growth inhibition,[2]; at 33.0 µM,-5%
same,growth inhibition,[2]; at 100.0 µM,-1%
same,growth inhibition,[3]; at 1.2 µM,1%
same,growth inhibition,[3]; at 3.7 µM,7%
same,growth inhibition,[3]; at 11.0 µM,23%
same,growth inhibition,[3]; at 33.0 µM,19%
same,growth inhibition,[3]; at 100.0 µM,49%
same,growth inhibition,[4]; at 1.2 µM,-4%
same,growth inhibition,[4]; at 3.7 µM,-1%
same,growth inhibition,[4]; at 11.0 µM,-1%
same,growth inhibition,[4]; at 33.0 µM,-1%
same,growth inhibition,[4]; at 100.0 µM,4%
same,growth inhibition,[5]; at 1.2 µM,-2%
same,growth inhibition,[5]; at 3.7 µM,1%
same,growth inhibition,[5]; [16],13%
same,growth inhibition,[5]; at 11.0 µM,8%
same,growth inhibition,[5]; at 33.0 µM,2%
same,growth inhibition,[5]; [17],27%
same,growth inhibition,[5]; at 50.0 µM,4.6%
same,growth inhibition,[5]; at 100.0 µM,26%
same,growth inhibition,[6]; at 1.2 µM,0%
same,growth inhibition,[6]; at 3.7 µM,-1%
same,growth inhibition,[6]; [16],-5%
same,growth inhibition,[6]; at 11.0 µM,-2%
same,growth inhibition,[6]; at 33.0 µM,-2%
same,growth inhibition,[6]; [17],1%
same,growth inhibition,[6]; at 50.0 µM,90.2% (active)
same,growth inhibition,[6]; at 100.0 µM,1%
same,growth inhibition,[7]; at 1.2 µM,-6%
same,growth inhibition,[7]; at 3.7 µM,0%
same,growth inhibition,[7]; at 11.0 µM,7%
same,growth inhibition,[7]; at 33.0 µM,5%
same,growth inhibition,[7]; at 100.0 µM,26%
same,growth inhibition,[8]; [16],15%
same,growth inhibition,[8]; [17],14%
same,growth inhibition,[8]; at 50.0 µM,18%
same,growth inhibition,[9]; at 1.2 µM,-2%
same,growth inhibition,[9]; at 3.7 µM,-2%
same,growth inhibition,[9]; at 11.0 µM,-3%
same,growth inhibition,[9]; at 33.0 µM,-5%
same,growth inhibition,[9]; at 100.0 µM,2%
same,growth inhibition,[10]; [16],3%
same,growth inhibition,[10]; [17],9%
same,growth inhibition,[10]; at 50.0 µM,-23%
same,growth inhibition,[11]; at 1.2 µM,3%
same,growth inhibition,[11]; at 3.7 µM,3%
same,growth inhibition,[11]; [16],22%
same,growth inhibition,[11]; at 11.0 µM,1%
same,growth inhibition,[11]; at 33.0 µM,4%
same,growth inhibition,[11]; [17],47%
same,growth inhibition,[11]; at 50.0 µM,88.5% (active)
same,growth inhibition,[11]; at 100.0 µM,6%
same,growth inhibition,[12]; at 1.2 µM,-1%
same,growth inhibition,[12]; at 3.7 µM,-8%
same,growth inhibition,[12]; at 11.0 µM,-5%
same,growth inhibition,[12]; at 33.0 µM,-6%
same,growth inhibition,[12]; at 100.0 µM,28%
same,growth inhibition,[13]; at 1.2 µM,-2%
same,growth inhibition,[13]; at 3.7 µM,1%
same,growth inhibition,[13]; at 11.0 µM,3%
same,growth inhibition,[13]; at 33.0 µM,1%
same,growth inhibition,[13]; at 100.0 µM,20%
same,growth inhibition,[14]; [16],28%
same,growth inhibition,[14]; [17],57%
same,growth inhibition,[14]; at 50.0 µM,91.2% (active)
same,growth inhibition,[15]; at 1.2 µM,-4%
same,growth inhibition,[15]; at 3.7 µM,-1%
same,growth inhibition,[15]; at 11.0 µM,7%
same,growth inhibition,[15]; at 33.0 µM,-3%
same,growth inhibition,[15]; at 100.0 µM,20%
